Results as given in ChEMBL document CHEMBL2218924, “A broad activity screen in support of a chemogenomic map for kinase signalling research and drug discovery” (Biochem J, 2013).

Legend:
[1] = target: T1, Serine/threonine-protein kinase 17A (Homo sapiens) (UniProt Q9UEE5); settings: at 10 µM
T1 sequence (whole entry): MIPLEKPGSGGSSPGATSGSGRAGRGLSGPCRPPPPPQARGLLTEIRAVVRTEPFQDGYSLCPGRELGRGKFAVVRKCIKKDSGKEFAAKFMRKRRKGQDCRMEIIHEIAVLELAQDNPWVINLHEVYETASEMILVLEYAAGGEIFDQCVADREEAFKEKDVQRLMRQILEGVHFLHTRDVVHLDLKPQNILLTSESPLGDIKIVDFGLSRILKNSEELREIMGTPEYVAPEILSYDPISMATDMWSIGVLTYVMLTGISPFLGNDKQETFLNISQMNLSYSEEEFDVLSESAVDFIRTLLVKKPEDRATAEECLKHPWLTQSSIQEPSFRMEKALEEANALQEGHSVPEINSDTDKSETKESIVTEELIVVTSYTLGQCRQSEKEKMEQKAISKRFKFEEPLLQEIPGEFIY

[2] = target: T2, Ephrin type-A receptor 1 (Homo sapiens) (UniProt P21709); settings: at 10 µM
T2 sequence (whole entry): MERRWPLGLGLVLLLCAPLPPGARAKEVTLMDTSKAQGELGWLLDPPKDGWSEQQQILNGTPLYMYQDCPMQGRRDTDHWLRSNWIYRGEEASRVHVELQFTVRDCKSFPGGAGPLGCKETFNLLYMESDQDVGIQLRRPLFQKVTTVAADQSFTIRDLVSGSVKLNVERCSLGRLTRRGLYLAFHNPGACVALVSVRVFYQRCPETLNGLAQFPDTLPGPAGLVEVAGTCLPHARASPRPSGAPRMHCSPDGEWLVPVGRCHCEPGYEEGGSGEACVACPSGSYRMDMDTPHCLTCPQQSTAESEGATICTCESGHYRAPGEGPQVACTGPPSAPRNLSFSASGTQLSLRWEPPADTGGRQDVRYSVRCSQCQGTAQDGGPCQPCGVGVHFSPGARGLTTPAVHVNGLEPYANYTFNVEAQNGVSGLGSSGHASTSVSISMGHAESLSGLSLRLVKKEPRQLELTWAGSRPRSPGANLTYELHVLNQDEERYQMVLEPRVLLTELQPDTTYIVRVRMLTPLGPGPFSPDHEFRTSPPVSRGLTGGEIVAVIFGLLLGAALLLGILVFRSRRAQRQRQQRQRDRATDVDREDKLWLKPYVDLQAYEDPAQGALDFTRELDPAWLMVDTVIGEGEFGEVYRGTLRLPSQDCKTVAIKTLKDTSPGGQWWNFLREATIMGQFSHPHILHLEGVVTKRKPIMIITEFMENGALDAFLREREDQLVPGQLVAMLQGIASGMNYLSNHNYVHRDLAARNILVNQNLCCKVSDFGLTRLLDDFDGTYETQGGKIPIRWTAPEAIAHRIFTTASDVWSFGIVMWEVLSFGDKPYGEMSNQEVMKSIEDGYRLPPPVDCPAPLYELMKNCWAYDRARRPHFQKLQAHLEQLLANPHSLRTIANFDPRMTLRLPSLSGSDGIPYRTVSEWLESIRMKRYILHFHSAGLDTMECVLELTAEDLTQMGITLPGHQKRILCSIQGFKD

[3] = target: Ephrin type-A receptor 2 (Homo sapiens) (UniProt P29317); settings: at 1 µM
Chain of Ephrin type-A receptor 2 (Homo sapiens) (P29317 whole entry): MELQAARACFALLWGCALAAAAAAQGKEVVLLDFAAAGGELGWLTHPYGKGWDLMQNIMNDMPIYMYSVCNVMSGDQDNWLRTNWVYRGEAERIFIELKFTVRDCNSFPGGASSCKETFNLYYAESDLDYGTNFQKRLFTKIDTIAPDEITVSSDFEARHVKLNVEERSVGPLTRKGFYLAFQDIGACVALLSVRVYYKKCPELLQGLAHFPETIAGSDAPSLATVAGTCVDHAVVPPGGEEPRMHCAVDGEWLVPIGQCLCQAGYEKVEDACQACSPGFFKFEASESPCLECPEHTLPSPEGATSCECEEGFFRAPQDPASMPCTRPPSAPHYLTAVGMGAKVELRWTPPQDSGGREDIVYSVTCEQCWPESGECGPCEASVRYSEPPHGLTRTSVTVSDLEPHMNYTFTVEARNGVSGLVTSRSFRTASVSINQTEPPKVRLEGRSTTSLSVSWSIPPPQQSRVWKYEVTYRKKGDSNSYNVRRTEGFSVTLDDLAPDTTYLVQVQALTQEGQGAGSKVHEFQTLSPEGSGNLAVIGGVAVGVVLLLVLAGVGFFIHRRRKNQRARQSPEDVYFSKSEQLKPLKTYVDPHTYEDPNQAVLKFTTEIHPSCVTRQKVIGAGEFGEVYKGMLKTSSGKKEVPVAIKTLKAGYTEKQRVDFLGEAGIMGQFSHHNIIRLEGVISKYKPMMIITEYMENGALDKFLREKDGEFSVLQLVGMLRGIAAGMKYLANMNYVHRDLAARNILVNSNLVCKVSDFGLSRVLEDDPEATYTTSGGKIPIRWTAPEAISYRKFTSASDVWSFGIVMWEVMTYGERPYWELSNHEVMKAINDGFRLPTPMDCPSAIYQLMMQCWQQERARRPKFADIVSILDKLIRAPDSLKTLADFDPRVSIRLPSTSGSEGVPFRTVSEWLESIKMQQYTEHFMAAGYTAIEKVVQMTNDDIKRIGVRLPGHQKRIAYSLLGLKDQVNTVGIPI

[4] = target: Ephrin type-A receptor 2 (Homo sapiens) (UniProt P29317); settings: at 10 µM
[5] = target: T3, Ephrin type-A receptor 3 (Homo sapiens) (UniProt P29320); settings: at 1 µM
T3 sequence (whole entry): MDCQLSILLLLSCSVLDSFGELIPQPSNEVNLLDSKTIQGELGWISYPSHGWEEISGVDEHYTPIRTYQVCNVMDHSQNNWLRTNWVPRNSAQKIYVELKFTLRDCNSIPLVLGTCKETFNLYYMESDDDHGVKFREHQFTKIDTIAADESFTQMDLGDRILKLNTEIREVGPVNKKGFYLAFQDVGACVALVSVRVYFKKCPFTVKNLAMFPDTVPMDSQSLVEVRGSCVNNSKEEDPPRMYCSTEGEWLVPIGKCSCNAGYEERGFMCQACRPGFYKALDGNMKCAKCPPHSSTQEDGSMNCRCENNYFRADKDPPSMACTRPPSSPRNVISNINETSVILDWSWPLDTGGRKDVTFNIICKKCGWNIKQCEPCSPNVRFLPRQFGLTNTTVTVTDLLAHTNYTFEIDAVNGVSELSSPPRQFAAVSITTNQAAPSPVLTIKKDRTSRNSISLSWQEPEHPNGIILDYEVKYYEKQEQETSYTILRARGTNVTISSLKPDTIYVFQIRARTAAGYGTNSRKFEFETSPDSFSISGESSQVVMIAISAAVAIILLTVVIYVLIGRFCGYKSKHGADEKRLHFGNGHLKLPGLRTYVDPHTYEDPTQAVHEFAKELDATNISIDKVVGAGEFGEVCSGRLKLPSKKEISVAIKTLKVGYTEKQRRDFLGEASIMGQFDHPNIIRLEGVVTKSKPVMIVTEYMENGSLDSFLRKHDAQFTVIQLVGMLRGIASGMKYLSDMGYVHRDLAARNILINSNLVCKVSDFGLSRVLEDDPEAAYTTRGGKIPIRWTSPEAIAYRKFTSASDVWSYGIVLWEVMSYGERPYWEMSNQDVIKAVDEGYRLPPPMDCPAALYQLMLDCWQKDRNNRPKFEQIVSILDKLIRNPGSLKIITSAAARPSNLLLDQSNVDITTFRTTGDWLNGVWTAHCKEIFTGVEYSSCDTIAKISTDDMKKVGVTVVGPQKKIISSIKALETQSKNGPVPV

[6] = target: T3, Ephrin type-A receptor 3 (Homo sapiens); settings: at 10 µM
[7] = target: Ephrin type-A receptor 4 (Homo sapiens) (UniProt P54764); settings: at 10 µM
Chain of Ephrin type-A receptor 4 (Homo sapiens) (P54764 whole entry): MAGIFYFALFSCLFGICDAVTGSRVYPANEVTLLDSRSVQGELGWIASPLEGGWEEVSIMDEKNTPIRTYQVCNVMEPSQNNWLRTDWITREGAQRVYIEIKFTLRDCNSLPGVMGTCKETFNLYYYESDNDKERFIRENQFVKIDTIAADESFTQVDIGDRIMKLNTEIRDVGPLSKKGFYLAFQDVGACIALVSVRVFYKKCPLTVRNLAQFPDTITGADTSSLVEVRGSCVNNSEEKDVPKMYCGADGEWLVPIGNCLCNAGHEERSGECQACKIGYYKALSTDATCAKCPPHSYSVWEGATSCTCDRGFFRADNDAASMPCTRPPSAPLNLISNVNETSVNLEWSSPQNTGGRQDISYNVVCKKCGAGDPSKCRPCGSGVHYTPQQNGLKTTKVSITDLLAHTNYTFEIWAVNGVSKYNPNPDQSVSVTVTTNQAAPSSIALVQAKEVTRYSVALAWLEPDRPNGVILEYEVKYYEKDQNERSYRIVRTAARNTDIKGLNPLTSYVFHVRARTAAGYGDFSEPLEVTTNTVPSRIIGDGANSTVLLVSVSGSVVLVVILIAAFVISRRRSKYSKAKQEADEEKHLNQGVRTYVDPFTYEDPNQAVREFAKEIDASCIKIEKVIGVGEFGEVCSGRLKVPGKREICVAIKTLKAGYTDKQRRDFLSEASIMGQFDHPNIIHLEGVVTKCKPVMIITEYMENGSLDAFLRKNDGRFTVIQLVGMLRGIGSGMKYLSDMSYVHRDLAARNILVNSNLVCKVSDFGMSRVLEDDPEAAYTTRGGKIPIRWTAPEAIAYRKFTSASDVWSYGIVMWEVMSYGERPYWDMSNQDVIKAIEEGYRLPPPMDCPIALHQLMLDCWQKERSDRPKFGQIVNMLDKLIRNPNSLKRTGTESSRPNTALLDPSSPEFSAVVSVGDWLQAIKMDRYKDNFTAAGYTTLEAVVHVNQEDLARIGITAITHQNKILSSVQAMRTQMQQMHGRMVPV

[8] = target: Ephrin type-A receptor 5 (Homo sapiens) (UniProt P54756); settings: at 1 µM
Chain of Ephrin type-A receptor 5 (Homo sapiens) (P54756 whole entry): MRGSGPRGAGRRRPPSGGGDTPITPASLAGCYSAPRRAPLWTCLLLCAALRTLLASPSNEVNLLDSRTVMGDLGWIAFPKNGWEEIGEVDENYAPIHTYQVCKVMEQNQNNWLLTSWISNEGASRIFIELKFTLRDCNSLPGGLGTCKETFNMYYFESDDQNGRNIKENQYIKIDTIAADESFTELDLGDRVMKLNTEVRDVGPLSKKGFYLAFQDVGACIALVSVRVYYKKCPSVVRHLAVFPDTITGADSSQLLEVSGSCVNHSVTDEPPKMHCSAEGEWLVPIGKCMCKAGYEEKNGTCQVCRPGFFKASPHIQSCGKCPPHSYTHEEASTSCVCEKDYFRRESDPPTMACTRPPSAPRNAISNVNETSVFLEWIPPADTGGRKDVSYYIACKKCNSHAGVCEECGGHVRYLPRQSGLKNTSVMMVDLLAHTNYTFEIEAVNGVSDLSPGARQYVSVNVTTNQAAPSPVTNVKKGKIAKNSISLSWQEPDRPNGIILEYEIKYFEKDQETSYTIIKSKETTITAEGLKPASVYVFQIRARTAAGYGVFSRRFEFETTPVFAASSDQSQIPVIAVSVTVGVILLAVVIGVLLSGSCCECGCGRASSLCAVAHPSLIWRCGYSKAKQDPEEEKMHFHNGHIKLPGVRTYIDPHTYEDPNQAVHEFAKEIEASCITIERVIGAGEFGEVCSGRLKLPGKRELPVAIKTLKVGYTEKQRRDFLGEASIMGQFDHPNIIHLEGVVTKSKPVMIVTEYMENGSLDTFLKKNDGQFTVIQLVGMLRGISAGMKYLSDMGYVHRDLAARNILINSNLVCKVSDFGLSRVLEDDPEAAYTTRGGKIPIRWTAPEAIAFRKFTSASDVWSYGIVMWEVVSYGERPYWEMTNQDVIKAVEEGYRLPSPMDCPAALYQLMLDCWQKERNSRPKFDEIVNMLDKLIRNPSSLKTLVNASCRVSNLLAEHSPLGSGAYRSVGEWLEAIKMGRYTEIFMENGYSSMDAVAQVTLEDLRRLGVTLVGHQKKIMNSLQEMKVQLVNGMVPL

[9] = target: Ephrin type-A receptor 5 (Homo sapiens) (UniProt P54756); settings: at 10 µM
[10] = target: Ephrin type-A receptor 7 (Homo sapiens) (UniProt Q15375); settings: at 1 µM
Chain of Ephrin type-A receptor 7 (Homo sapiens) (Q15375 28-998 limits assumed): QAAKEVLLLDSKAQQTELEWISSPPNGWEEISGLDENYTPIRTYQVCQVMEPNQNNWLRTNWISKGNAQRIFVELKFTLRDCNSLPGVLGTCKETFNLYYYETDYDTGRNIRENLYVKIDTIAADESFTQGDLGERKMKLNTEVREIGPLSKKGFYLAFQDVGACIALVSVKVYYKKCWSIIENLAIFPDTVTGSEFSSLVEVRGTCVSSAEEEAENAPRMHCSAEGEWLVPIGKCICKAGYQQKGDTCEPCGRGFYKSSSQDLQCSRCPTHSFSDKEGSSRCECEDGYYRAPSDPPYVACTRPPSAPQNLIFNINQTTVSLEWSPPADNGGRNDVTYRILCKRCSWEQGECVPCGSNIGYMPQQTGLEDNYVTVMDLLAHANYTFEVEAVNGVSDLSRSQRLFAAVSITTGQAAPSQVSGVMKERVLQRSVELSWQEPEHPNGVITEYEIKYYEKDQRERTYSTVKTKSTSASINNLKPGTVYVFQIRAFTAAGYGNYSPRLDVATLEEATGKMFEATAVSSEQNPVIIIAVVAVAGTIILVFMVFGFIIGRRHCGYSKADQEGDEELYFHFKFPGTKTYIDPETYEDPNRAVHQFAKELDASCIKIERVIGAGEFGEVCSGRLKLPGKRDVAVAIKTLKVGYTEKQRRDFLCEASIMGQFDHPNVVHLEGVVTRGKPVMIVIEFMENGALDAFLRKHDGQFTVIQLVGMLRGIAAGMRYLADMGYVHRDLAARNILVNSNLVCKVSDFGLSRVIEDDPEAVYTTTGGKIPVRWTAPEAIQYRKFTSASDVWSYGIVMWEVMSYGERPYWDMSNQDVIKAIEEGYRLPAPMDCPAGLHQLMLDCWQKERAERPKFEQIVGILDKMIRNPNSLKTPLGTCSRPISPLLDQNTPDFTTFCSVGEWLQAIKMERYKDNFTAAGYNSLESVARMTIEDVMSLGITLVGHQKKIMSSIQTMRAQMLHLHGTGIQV

[11] = target: Ephrin type-A receptor 7 (Homo sapiens) (UniProt Q15375); settings: at 10 µM
[12] = target: T4, Ephrin type-A receptor 8 (Homo sapiens) (UniProt P29322); settings: at 1 µM
T4 sequence (whole entry): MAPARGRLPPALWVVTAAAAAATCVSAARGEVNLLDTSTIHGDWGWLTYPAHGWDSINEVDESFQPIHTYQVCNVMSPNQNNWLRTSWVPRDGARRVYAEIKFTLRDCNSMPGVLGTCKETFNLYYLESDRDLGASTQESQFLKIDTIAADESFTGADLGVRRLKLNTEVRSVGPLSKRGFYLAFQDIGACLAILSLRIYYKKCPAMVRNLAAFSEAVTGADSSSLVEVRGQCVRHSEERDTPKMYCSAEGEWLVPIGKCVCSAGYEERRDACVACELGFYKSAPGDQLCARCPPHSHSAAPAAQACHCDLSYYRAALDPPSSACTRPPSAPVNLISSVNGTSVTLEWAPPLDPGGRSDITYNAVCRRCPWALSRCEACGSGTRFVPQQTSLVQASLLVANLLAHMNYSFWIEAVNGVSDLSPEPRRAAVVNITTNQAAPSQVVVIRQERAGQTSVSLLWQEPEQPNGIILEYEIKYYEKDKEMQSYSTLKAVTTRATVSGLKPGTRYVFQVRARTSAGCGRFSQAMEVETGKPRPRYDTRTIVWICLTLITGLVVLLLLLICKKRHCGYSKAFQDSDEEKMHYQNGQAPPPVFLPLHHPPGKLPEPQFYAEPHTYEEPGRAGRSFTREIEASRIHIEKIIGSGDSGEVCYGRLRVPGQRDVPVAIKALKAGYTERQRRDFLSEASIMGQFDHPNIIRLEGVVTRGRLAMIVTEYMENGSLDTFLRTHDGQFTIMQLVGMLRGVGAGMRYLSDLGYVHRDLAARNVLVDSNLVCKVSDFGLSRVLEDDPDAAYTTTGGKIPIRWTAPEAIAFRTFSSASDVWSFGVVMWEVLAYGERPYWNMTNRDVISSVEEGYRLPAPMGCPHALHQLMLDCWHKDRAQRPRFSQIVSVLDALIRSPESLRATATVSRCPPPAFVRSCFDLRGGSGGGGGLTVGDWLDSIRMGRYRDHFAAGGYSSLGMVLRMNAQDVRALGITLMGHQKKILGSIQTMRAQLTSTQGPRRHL

[13] = target: T4, Ephrin type-A receptor 8 (Homo sapiens); settings: at 10 µM
[14] = target: T5, Dual specificity tyrosine-phosphorylation-regulated kinase 2 (Homo sapiens) (UniProt Q92630); settings: at 1 µM
T5 sequence (whole entry): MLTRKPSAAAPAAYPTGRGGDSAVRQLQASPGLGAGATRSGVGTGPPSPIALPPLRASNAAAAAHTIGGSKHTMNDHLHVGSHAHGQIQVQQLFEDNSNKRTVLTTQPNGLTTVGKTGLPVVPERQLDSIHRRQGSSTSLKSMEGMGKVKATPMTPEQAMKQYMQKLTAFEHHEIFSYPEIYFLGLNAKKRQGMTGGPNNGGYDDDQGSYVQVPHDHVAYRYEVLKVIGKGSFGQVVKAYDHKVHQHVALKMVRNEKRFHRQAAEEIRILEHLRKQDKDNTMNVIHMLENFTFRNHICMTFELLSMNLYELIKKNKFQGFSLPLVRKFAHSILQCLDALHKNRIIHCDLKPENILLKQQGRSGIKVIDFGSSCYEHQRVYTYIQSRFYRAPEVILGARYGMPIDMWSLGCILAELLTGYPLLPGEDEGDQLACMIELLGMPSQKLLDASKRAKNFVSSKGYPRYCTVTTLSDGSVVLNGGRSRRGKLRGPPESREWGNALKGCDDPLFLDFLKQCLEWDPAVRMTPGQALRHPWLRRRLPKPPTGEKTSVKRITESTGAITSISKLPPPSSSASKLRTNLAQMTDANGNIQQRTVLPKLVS

[15] = target: T5, Dual specificity tyrosine-phosphorylation-regulated kinase 2 (Homo sapiens); settings: at 10 µM
[16] = target: T2, Ephrin type-A receptor 1 (Homo sapiens); settings: at 1 µM
[17] = target: T6, Ephrin type-B receptor 1 (Homo sapiens) (UniProt P54762); settings: at 1 µM
T6 sequence (whole entry): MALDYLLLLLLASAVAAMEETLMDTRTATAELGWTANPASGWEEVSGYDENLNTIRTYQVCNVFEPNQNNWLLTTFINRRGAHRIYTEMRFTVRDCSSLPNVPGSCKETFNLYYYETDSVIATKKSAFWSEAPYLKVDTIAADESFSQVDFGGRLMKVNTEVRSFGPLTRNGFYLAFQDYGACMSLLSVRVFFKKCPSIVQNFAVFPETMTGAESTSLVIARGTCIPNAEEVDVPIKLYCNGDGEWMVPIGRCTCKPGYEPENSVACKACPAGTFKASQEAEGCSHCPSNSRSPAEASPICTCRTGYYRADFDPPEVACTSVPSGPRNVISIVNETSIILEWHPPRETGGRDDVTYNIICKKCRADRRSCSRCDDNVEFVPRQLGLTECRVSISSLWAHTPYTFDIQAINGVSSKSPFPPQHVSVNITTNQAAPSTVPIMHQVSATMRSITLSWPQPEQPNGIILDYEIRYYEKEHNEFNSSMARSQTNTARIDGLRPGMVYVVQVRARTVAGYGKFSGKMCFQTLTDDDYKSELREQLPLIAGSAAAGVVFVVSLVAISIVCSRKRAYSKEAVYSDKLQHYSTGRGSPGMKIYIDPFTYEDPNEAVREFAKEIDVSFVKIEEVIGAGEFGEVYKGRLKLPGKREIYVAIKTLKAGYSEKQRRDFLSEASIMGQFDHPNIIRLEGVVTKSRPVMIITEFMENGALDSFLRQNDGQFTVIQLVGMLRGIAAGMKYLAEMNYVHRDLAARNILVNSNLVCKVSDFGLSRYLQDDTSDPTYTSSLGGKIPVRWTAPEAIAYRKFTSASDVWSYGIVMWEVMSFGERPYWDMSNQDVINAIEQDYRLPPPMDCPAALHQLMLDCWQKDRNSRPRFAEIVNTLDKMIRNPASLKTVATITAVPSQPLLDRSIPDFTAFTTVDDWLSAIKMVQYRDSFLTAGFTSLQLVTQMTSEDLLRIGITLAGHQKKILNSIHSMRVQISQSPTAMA

[18] = target: Ephrin type-A receptor 4 (Homo sapiens) (UniProt P54764); settings: at 1 µM
[19] = target: Epidermal growth factor receptor (Homo sapiens) (UniProt P00533); settings: at 1 µM
[20] = target: Epidermal growth factor receptor (Homo sapiens) (UniProt P00533); settings: at 10 µM

Compound	residual activity [1] [%]	residual activity [2] [%]	residual activity [3] [%]	residual activity [4] [%]	residual activity [5] [%]	residual activity [6] [%]	residual activity [7] [%]	residual activity [8] [%]	residual activity [9] [%]	residual activity [10] [%]	residual activity [11] [%]	residual activity [12] [%]	residual activity [13] [%]	residual activity [14] [%]	residual activity [15] [%]	residual activity [16] [%]	residual activity [17] [%]	residual activity [18] [%]	residual activity [19] [%]	residual activity [20] [%]
CN(C)CCCn1cc(C2=C(c3c[nH]c4ccccc34)C(=O)NC2=O)c2ccccc21	46	37	102	68	109	82	82	123	103	108	87	120	106							
c1ccc(-c2n[nH]cc2-c2ccnc3ccccc23)nc1		90	102	95	99	78	103	109	103	94	91	95	97	89	104	90	104			
CC[n+]1c(/C=C/N(C)c2ccccc2)n(-c2ccccc2)c2ccc(-c3nc4ccccc4s3)cc21	68	100	109	90	116	92	85	120	110	108	96	114		99	103	100	103	106		
COc1cc2ncnc(Nc3ccc(NC(=O)c4ccccc4)cc3)c2cc1OC	78	106				102	102	104	97	92	66	103	103	98	98	107	97	109		
Oc1ccc(Nc2nc(-c3ccc(Cl)cc3)cs2)cc1	96	63	88	113	107	111	103	112	86	105	102	99	96	104	93	95	108	113		
O=Nc1c(-c2c(O)[nH]c3ccccc23)[nH]c2ccccc12	4	61	61	16	58	9	83	59	9	70	15	84	43	79	20	55	59	96		
Nc1nc(Nc2ccc(S(N)(=O)=O)cc2)nn1C(=S)Nc1c(F)cccc1F	4	3	13	-2	65	23	86	59	11	3	-2	76	24	49	-1	1	1	97		
O=C1Nc2cc(Br)ccc2/C1=C1/Nc2ccccc2/C1=N\O	10	92	27	20	25	3	98	37	42	68	20	69	82			99	34	109	66	33
